This note sets out measurements from the supplement of paper PMC12024424.

Structures can show the parent of a compound that is named as a salt.

The experiment relates to Staphylococcus aureus Sa2 (MRSA, cystic fibrosis isolate). Description: growth reduction vs untreated control (OD550); higher = stronger antibacterial activity. The settings on record: 0.1 mM; 24 h. On the procedure:
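Single-dose screen of the MedChem Express Drug Repurposing Library (0.1 mM, 1% DMSO) against planktonic MRSA S. aureus Sa2 (CF isolate) in TSB in 96-well plates, 37 °C aerobic, 24 h. Assays were run in triplicate and repeated twice.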
The compound `COc1cccc2c1C(=O)c1c(O)c3c(c(O)c1C2=O)C[C@@](O)(C(=O)CO)C[C@@H]3O[C@H]1C[C@H](N)[C@@H](O)[C@H](C)O1` [Epirubicin (hydrochloride)] yielded a growth reduction of 95%.

Take `CNC(=O)c1ccc(Nc2ncc(C(F)(F)F)c(NCc3nccnc3N(C)S(C)(=O)=O)n2)cc1` [Defactinib]: the growth reduction came out at 96.2%.

Compound `C=CCc1ccc(O)c(-c2cc(CC=C)ccc2O)c1` [Magnolol] showed a growth reduction of 100%.

`O=C(O)Cc1ccccc1Nc1c(Cl)cccc1Cl` [Diclofenac (diethylamine)] gave a growth reduction of 100%.

Compound `CS(=O)(=O)c1ccc([C@@H](O)[C@@H](CF)NC(=O)C(Cl)Cl)cc1` [Florfenicol] showed a growth reduction of 100%.

`COC(=O)C1=C(C)NC(C)=C(C(=O)OC(C)C)C1c1cccc2nonc12` (stereo not given) [Isradipine] gave a growth reduction of 100%.

For `Fc1ccc2c(CCNCc3cccc(OCC(F)(F)C(F)F)c3)c[nH]c2c1` [Idalopirdine Hydrochloride], the growth reduction was found to be 100%.

As for `CN1C(C(=O)Nc2ccccn2)=C(O)c2sc(Cl)cc2S1(=O)=O` [Lornoxicam], the growth reduction was found to be 97.2%.

As to `CC1=C(/C=C/C(C)=C/C=C/C(C)=C/C(=O)Nc2ccc(O)cc2)C(C)(C)CCC1` [Fenretinide], the growth reduction is 100%.

Take `OCCN1CCN(CC/C=C2/c3ccccc3Sc3ccc(Cl)cc32)CC1` [Zuclopenthixol]: the growth reduction worked out at 100%.

`Cc1cc(C2CCCCC2)n(O)c(=O)c1` [Ciclopirox]: the growth reduction came out at 99.3%.

In the case of `Cc1c2c(nn1C)CSCc1cc(n(C)n1)CSc1cc(c3ccccc3c1)OCCCc1c(C(=O)O)n(C)c3c-2c(Cl)ccc13`, the growth reduction amounted to 100%.

In turn, `CC1(C)S[C@@H]2[C@H](NC(=O)[C@H](N)c3ccccc3)C(=O)N2[C@H]1C(=O)OCOC(=O)[C@@H]1N2C(=O)C[C@H]2S(=O)(=O)C1(C)C` [Sultamicillin (tosylate)] returned a growth reduction of 100%.

`C[C@@H](O[C@H]1OCCN(Cc2n[nH]c(=O)[nH]2)[C@H]1c1ccc(F)cc1)c1cc(C(F)(F)F)cc(C(F)(F)F)c1` [Aprepitant] displayed a growth reduction of 98.2%.

`COc1cccc2c1C(=O)c1c(O)c3c(c(O)c1C2=O)C[C@@](O)(C(=O)CO)C[C@@H]3O[C@H]1C[C@H](N)[C@H](O)[C@H](C)O1` [Doxorubicin (hydrochloride)] returned a growth reduction of 96.1%.

`C[C@H]1CNCCCN1S(=O)(=O)c1cccc2cncc(F)c12` [Ripasudil] had a growth reduction of 100%.

For `CCCCc1oc2ccc(NS(C)(=O)=O)cc2c1C(=O)c1ccc(OCCCN(CCCC)CCCC)cc1` [Dronedarone (Hydrochloride)], the growth reduction stood at 92.6%.

For the compound `Cc1ccc(C(=O)Nc2ccc(CN3CCN(C)CC3)c(C(F)(F)F)c2)cc1C#Cc1cnc2[nH]ncc2c1`, the growth reduction came to 100%.

`CCN1CCN(c2ccc(Nc3cc(N(C)C(=O)Nc4c(Cl)c(OC)cc(OC)c4Cl)ncn3)cc2)CC1` [Infigratinib] displayed a growth reduction of 100%.

`CCCCCOc1ccccc1/C(=C\SC)n1ccnc1` [Neticonazole (hydrochloride)] yielded a growth reduction of 100%.

In turn, `C[C@]1(O)C[C@@H](c2nc(-c3ccc4ccc(-c5ccccc5)nc4c3)c3c(N)nccn32)C1` [Linsitinib] displayed a growth reduction of 100%.

Turning to `C[C@@H](OC[C@@]1(c2ccccc2)CC[C@]2(CCC(=O)N2)CN1)c1cc(C(F)(F)F)cc(C(F)(F)F)c1` [Rolapitant], the growth reduction turned out to be 100%.

As for `NC(N)=NC(=O)c1nc(Cl)c(N2CCCCCC2)nc1N` [5-(N,N-Hexamethylene)-amiloride], the growth reduction was 100%.

Compound `CC(=O)Oc1ccccc1C(=O)Nc1ncc([N+](=O)[O-])s1` [Nitazoxanide] had a growth reduction of 99.5%.

As for `CC(C)C[C@@H](C(=O)N[C@H](C(=O)OC1CCCC1)c1ccccc1)[C@H](O)C(=O)NO` [Tosedostat], the growth reduction worked out at 100%.

`CCN(CC)CCN(Cc1ccc(-c2ccc(C(F)(F)F)cc2)cc1)C(=O)Cn1c(SCc2ccc(F)cc2)nc(=O)c2c1CCC2` [Darapladib] showed a growth reduction of 100%.

Take `Cc1nc(C(=O)NCC(=O)O)c(O)c2ccc(Oc3ccccc3)cc12` [Roxadustat]: the growth reduction was determined as 99.9%.

`CC(C)=CCC/C(C)=C/CC/C(C)=C/CSc1ccccc1C(=O)O` [Salirasib] displayed a growth reduction of 100%.

Take `O=C(NC1CCN(CCCCC2(C(=O)NCC(F)(F)F)c3ccccc3-c3ccccc32)CC1)c1ccccc1-c1ccc(C(F)(F)F)cc1` [Lomitapide]: the growth reduction was 100%.

For the compound `Cc1ccc(-n2[nH]c(C)c(N=Nc3cccc(-c4cccc(C(=O)O)c4)c3O)c2=O)cc1C` [Eltrombopag (Olamine)], the growth reduction was 95.9%.

`Cc1ccc(C(=O)c2cc(O)c(O)c([N+](=O)[O-])c2)cc1` [Tolcapone] yielded a growth reduction of 100%.

For `COc1cc2c(cc1Cc1cccc(Cl)c1F)c(=O)c(C(=O)O)cn2[C@H](CO)C(C)C` [Elvitegravir], the growth reduction turned out to be 100%.

As for `COCc1c(C(C)C)nc(C(C)C)c(/C=C/[C@@H](O)C[C@@H](O)CC(=O)O)c1-c1ccc(F)cc1` [Cerivastatin (sodium)], the growth reduction turned out to be 93.6%.

With `CN1CCN(c2ccc3nc(-c4c(N)c5c(F)cccc5[nH]c4=O)[nH]c3c2)CC1` [Dovitinib (lactate)], the growth reduction came to 96%.

With `CC(=O)O[C@]1(C(C)=O)CC[C@H]2[C@@H]3C=C(C)C4=CC(=O)CC[C@]4(C)[C@H]3CC[C@@]21C` [Megestrol acetate], the growth reduction is 100%.

In the case of `Clc1ccc(CO/N=C(\Cn2ccnc2)c2ccc(Cl)cc2Cl)c(Cl)c1` [Oxiconazole nitrate], the growth reduction stood at 100%.

The compound `CC(C)COc1ccc(CNC(=O)N(Cc2ccc(F)cc2)C2CCN(C)CC2)cc1` [Pimavanserin tartrate] returned a growth reduction of 100%.

The compound `C[C@H](CCC(=O)O)[C@H]1CC[C@H]2[C@@H]3[C@H](O)C[C@@H]4C[C@H](O)CC[C@]4(C)[C@H]3CC[C@]12C` [Chenodeoxycholic Acid] gave a growth reduction of 99%.

The compound `Clc1ccc(CSC(Cn2ccnc2)c2ccc(Cl)cc2Cl)cc1` (stereo not given) [Sulconazole (mononitrate)] showed a growth reduction of 100%.

`C=C1C[C@H]2[C@@H]3CCC4=CC(=O)CC[C@@H]4[C@H]3CC[C@]2(C)[C@@]1(OC(C)=O)C(C)=O` [Nestoron] registered a growth reduction of 93.2%.
